Assay results taken from PubChem BioAssay AID488789 (Broad Institute, 2010).
Potency and affinity values are given separately. Inconclusive results are not listed. Calls of active or inactive are those of the source.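 Rule for the calls: active = samples whose fitted half-maximal inhibition concentration is no more than ten times the top valid dose tested; inconclusive = flat response between -70 and -30, or invalid curve fit; inactive = flat within 30 of zero, potency above limit, or signal rising.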

Biological target: Trypsin (Sus scrofa) (UniProt P00761)
Experiment: porcine trypsin inhibitors, dose response, selectivity assay for Rce1 protease inhibitor project, biochemical, quenched peptide fluorescence, cherry-pick (AID 488789);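 note: more negative means stronger trypsin inhibition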
Conditions: quenched peptide cleavage fluorescence; series mostly up to 10 µM

Sequence of Trypsin (Sus scrofa) (P00761 whole entry, looked up): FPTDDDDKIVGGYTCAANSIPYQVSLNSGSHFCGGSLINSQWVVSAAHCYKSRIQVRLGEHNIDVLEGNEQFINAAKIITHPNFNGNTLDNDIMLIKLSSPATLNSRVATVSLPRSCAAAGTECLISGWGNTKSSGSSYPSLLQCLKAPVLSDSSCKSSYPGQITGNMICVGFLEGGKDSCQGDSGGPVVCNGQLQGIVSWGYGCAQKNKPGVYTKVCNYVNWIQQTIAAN

outcome, inactive:
Cc1cccc(N2CCc3c2nc2ccc(Br)cc2c3N)c1, Cc1nc(SC(C(=O)c2ccccc2)c2ccccc2)nc2ccccc12 (configuration not stated), Cc1cccc(-c2nnc(SCc3ccc(C#N)cc3)n2Cc2ccco2)c1, COC(C[C@@H](O)C[C@H](O)[C@H](C)OCc1ccccc1)OC, COc1cccc2sc3ccc(C#CC4(O)CCCCC4)cc3c(=O)c12, CCn1nc(C)cc1C(=O)NC1CC(C)(C)Cc2c1cnn2-c1cccc(F)c1 (configuration not stated), Cc1cccc(NC(=O)c2cc(S(=O)(=O)N3CCCCC3)c[nH]2)c1C, Cc1cc(Cl)c2oc(C(=O)N3CCN(C(=O)c4ccco4)CC3)c(C)c2c1, C[n+]1c2n(c3ccccc31)N=C(c1cc(C(C)(C)C)c(O)c(C(C)(C)C)c1)CS2, Cc1cccc(NS(=O)(=O)c2ccc(C)c(C(=O)OCC(=O)Nc3cc(C)on3)c2)c1, COC(C/C=C/[C@@H](O)[C@H](C)OCc1ccccc1)OC, COc1cccc(-c2cc(C(F)(F)F)n3ncc(S(=O)(=O)c4ccccc4)c3n2)c1, O=C(N/N=C/C1CC=CCC1)c1ccc(O)cc1O (configuration not stated), CC(=O)N[C@@H](C)c1nc2ccccc2n1CCCN1CCN(c2nc(-c3ccc(C)cc3)cs2)CC1, Cc1cc(C)n2nc(CC(=O)NNC(=O)c3ccc(N(C)C)cc3)nc2n1, Cc1ccc(-c2cc3cccc[n+]3cc2-c2ccc(C)cc2)cc1, CCOC(=O)C1=C(C)OC(N)=C(C#N)C1c1cc2c(cc1[N+](=O)[O-])OCO2 (configuration not stated), COc1ccc(-n2c(SCc3ccc([N+](=O)[O-])cc3)nnc2-c2ccc(C)cc2)cc1, CCCN(CCC)CCNC(=O)c1cc2c(-c3ccc(Cl)cc3)nn(C)c2s1, Nc1nc2n[nH]nc2c(=O)[nH]1, CCc1ccc(Nc2n[n+](-c3ccccc3)c(/C=C/c3ccccc3)s2)cc1, Nc1c(Cl)cc(C2=NCCn3nc4cc(C(F)(F)F)ccc4c32)cc1Cl, Cc1cc(C)n(Cc2ccc(NC(=O)c3ccc(COc4ccccc4Br)cc3)cc2)n1, Cc1ccc(OCCN2C(=O)C(=O)c3cc(C)ccc32)cc1, CCn1nnnc1SCC(=O)Nc1nc(C)c(C)s1, CCCCCCCCCCOC(=O)Cn1c(COc2ccccc2C)[n+](C)c2ccccc21, COC(=O)c1sccc1NC(=O)CSc1nnnn1-c1ccccc1C, CC1CCN(C(=O)C2CCN(S(=O)(=O)c3ccc(-n4cnnn4)cc3)CC2)CC1, COc1ccc(Cl)cc1C(=O)Nc1ccc2c(c1)OCO2, C#CCNC(=O)C1=C[C@@H](C2CCCCC2)C[C@@H](OCc2ccc(CO)cc2)O1, COc1ccc(-c2c(C)oc3c(CN4CCN(C)CC4)c(O)ccc3c2=O)cc1, CCC1(c2ccccc2)NC(=O)N(CC(=O)Nc2ccc3c(C)cc(=O)oc3c2)C1=O (configuration not stated), CS(=O)(=O)c1ccc(C(=O)OCC(=O)N(CCc2ccccc2)Cc2ccccc2)cc1, COc1ccc(Cn2c(N)c(S(=O)(=O)c3cccs3)c3nc4ccccc4nc32)cc1, CC1CCN(Cc2c(C(=O)N/N=C/c3cccc(C(F)(F)F)c3)nnn2-c2nonc2N)CC1, CCn1cc(/C=C(\NC(=O)c2ccccc2F)C(=O)N2CCCC2)c2ccccc21, CCN(CC)CCNC(=O)c1[nH]c2ccc(OCc3ccccc3)cc2c1C
